Test results reported in PubChem BioAssay AID1159580 (chemical genetic matrix, 2015).
Where “and” joins values, the source holds several entries; their conditions need not be identical. Equal values may be shown once. About 2,000 (36%) of roughly 5,500 compounds were called active. Not shown: some 18% with an inconclusive outcome. Rule as the data show it: active = normalized growth mostly below about 0.91 (no sharp cut-off); inconclusive = no clear call, values can overlap the other calls; inactive = mostly above about 0.92. This is one part of the list.

Assay: chemical genetic growth profiling, strain panel (AID 1159580);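 also: tested at 20 µM; growth read once vehicle control cultures reached saturation at 30 °C; 1 = growth at the plate median or of vehicle wells; lower values mean less growth of the strain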
Details: S. cerevisiae deletion strains, growth OD

Measured: normalized growth

COc1ccc(CCC(=O)c2c(O)cc(O[C@@H]3O[C@H](CO)C(O)[C@H](O)C3O[C@@H]3O[C@@H](C)[C@H](O)[C@@H](O)[C@H]3O)cc2O)cc1O (some centres not stated)
inactive: locus YAL013W, strain DEP1, active compounds read low 1 | locus YAL021C, strain ccr4, active compounds read low 0.994 | locus YAL026C, strain drs2, active compounds read low 1.04 | locus YAL030W, strain snc1, active compounds read low 1.01 | locus YBL061C, strain skt5, active compounds read low 1.02 | locus YBR009C, strain hhf1, active compounds read low 1.02 | locus YBR021W, strain FUR4, active compounds read low 0.997 | locus YBR023C, strain chs3, active compounds read low 1.02 | locus YBR171W, strain sec66, active compounds read low 1.04 | locus YBR229C, strain ROT2, active compounds read low 0.998 | locus YBR231C, strain swc5, active compounds read low 1.03 | locus YBR279W, strain paf1, active compounds read low 1.02 | locus YCL011C, strain gbp2, active compounds read low 1.02 | locus YCL016C, strain dcc1, active compounds read low 1.01 | locus YCL029C, strain bik1, active compounds read low 0.972 | locus YCL061C, strain MRC1, active compounds read low 1.02 | locus YCL069W, strain vba3, active compounds read low 1.02 | locus YCR088W, strain abp1, active compounds read low 1.02 | locus YDL005C, strain med2, active compounds read low 1.03 | locus YDL035C, strain GPR1, active compounds read low 0.999 | locus YDL040C, strain nat1, active compounds read low 0.998 | locus YDL074C, strain BRE1, active compounds read low 0.966 | locus YDL101C, strain DUN1, active compounds read low 0.995 | locus YDL134C, strain PPH21, active compounds read low 0.997 | locus YDL185W, strain tfp1, active compounds read low 0.955 | locus YDL192W, strain arf1, active compounds read low 0.976 | locus YDR001C, strain nth1, active compounds read low 1.01 | locus YDR069C, strain doa4, active compounds read low 1.04 | locus YDR101C, strain arx1, active compounds read low 0.987 | locus YDR137W, strain rgp1, active compounds read low 1.04 | locus YDR150W, strain NUM1, active compounds read low 1.01 | locus YDR159W, strain sac3, active compounds read low 1.1 | locus YDR162C, strain NBP2, active compounds read low 0.99 | locus YDR195W, strain ref2 0.986 | locus YDR297W, strain sur2, active compounds read low 1.02 | locus YDR318W, strain mcm21, active compounds read low 0.978 | locus YDR334W, strain swr1, active compounds read low 1.03 | locus YDR335W, strain msn5, active compounds read low 1.01 | locus YDR388W, active compounds read low 0.995 | locus YDR392W, strain spt3, active compounds read low 1.02 | locus YDR502C, strain sam2, active compounds read low 1 | locus YEL003W, strain gim4, active compounds read low 1.02 | locus YEL037C, strain rad23, active compounds read low 1.01 | locus YEL061C, strain CIN8 (second series), active compounds read low 1.01 | locus YEL061C, strain CIN8, active compounds read low 0.999 | locus YER015W, strain faa2, active compounds read low 1.01 | locus YER016W, strain bim1, active compounds read low 1.03 | locus YER110C, active compounds read low 0.983 | locus YER111C, strain swi4, active compounds read low 1.01 | locus YER155C, strain BEM2 (second series), active compounds read low 1.03 | locus YER155C, strain BEM2, active compounds read low 0.992 | locus YER167W, strain BCK2, active compounds read low 0.994 | locus YFR010W, strain ubp6, active compounds read low 1.02 | locus YGL078C, strain dbp3, active compounds read low 0.994 | locus YGL086W, strain mad1, active compounds read low 0.999 | locus YGL167C, strain pmr1, active compounds read low 1.03 | locus YGL173C, strain kem1, active compounds read low 1.03 | locus YGL227W, strain vid30, active compounds read low 1.02 | locus YGL240W, strain doc1, active compounds read low 1.05 | locus YGL248W, strain PDE1, active compounds read low 1 | locus YGL253W, strain hxk2, active compounds read low 1.02 | locus YGR078C, strain PAC10, active compounds read low 1.01 | locus YGR135W, strain pre9, active compounds read low 1 | locus YGR229C, strain SMI1, active compounds read low 1.01 | locus YGR252W, strain gcn5, active compounds read low 1.07 | locus YHR013C, strain ard1, active compounds read low 1 | locus YHR027C, strain rpn1, active compounds read low 1.02 | locus YHR030C, strain SLT2, active compounds read low 1 and 0.973 | locus YHR079C, strain IRE1 (second series), active compounds read low 0.98 | locus YHR079C, strain IRE1, active compounds read low 0.961 | locus YHR094C, strain hxt1, active compounds read low 0.966 | locus YHR129C, strain ARP1, active compounds read low 0.998 | locus YHR142W, strain chs7, active compounds read low 1.01 | locus YHR200W, strain rpn10, active compounds read low 0.975 | locus YIL066C, strain RNR3, active compounds read low 0.994 | locus YIL073C, strain SPO22, active compounds read low 0.941 | locus YIL125W, strain kgd1, active compounds read low 0.981 | locus YIR030C, strain dcg1, active compounds read low 0.988 | locus YJL092W, strain hpr5, active compounds read low 1.01 | locus YJL095W, strain BCK1 (second series), active compounds read low 1.01 | locus YJL095W, strain BCK1, active compounds read low 0.969 and 0.981 | locus YJL115W, strain asf1, active compounds read low 1.02 | locus YJL129C, strain trk1, active compounds read low 1.03 | locus YJL134W, strain LCB3, active compounds read low 0.999 | locus YJL154C, strain vps35, active compounds read low 1.01 | locus YJL164C, strain tpk1, active compounds read low 0.995 | locus YJL166W, strain qcr8, active compounds read low 1.02 | locus YJL168C, strain set2, active compounds read low 0.978 | locus YJL187C, strain SWE1 (second series), active compounds read low 0.984 | locus YJL187C, strain SWE1, active compounds read low 1.04 | locus YJR043C, strain POL32, active compounds read low 0.963 | locus YJR066W, strain TOR1, active compounds read low 0.896
